# Measured values as given in PubChem BioAssay AID1645838 (ICCB-Longwood Screening Facility, Harvard Medical School, 2021).
# About 100 (5%) of roughly 2,000 compounds were called active. Rule as the data show it: active = z-score above about 2; inactive = the rest. Only a selection was taken, and actives are over-represented in it overall.
# Test: modulators of mitochondrial supercomplex assembly, cell-based, luminescence, Hoechst nuclei count (AID 1645838);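 also: control cybrid cells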;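 as to z-score: higher means more mitochondrial supercomplex formation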
# Settings: Cells, luminescence/Hoechst cell count ratio, supercomplex reporter; for z-score: stronger effect = higher value; for cell count: measured here: cell number, Hoechst nuclei count
# [1] = library stock concentration (final well concentration not given) 46 uM
# [2] = library stock concentration (final well concentration not given) 278 uM
# [3] = library stock concentration (final well concentration not given) 1.67 mM
# [4] = library stock concentration (final well concentration not given) 10 mM
# [5] = library stock concentration (final well concentration not given) 80 uM
# [6] = library stock concentration (final well concentration not given) 400 uM
# [7] = library stock concentration (final well concentration not given) 2 mM
smiles,measurement,setting,value
C=C1C[C@H](O)[C@H](C/C=C\CCCC(=O)O)[C@H]1/C=C/[C@@H](O)CCCCC,z-score,,-0.218 (inactive)
same,cell count,,5720
CC(C)c1ccccc1S(=O)(=O)c1cc(N)c2ncccc2c1[N+](=O)[O-],z-score,[1],-0.201 (inactive)
same,z-score,[2],0.537 (inactive)
same,z-score,[3],0.241 (inactive)
same,z-score,[4],2.73 (active)
same,cell count,[1],6190
same,cell count,[2],6010
same,cell count,[3],6020
same,cell count,[4],4420
CC(C)(O)c1ccccc1CCC(SCC1(CC(=O)O)CC1)c1cccc(C=Cc2ccc3ccc(Cl)cc3n2)c1 (stereo unspecified),z-score,[5],0.0351 (inactive)
same,z-score,[6],-0.104 (inactive)
same,z-score,[7],-0.0351 (inactive)
same,z-score,[4],-0.342 (inactive)
same,cell count,[5],5230
same,cell count,[6],5680
same,cell count,[7],5330
same,cell count,[4],4770
CCCCC[C@H](O)/C=C/[C@H]1[C@H](O)CC(=O)[C@H]1C/C=C\CCCC(=O)OC(C)C,z-score,,0.469 (inactive)
same,cell count,,4980
CCCNC(=O)C1OC1C(=O)N[C@@H](C(=O)N1CCCC1C(=O)O)C(C)CC (stereo partly specified),z-score,[5],-0.18 (inactive)
same,z-score,[6],0.0728 (inactive)
same,z-score,[7],-0.0724 (inactive)
same,z-score,[4],-0.194 (inactive)
same,cell count,[5],4940
same,cell count,[6],4970
same,cell count,[7],4760
same,cell count,[4],5370
O=c1c(-c2ccc(O)cc2)coc2cc(O)ccc12,z-score,,0.504 (inactive)
same,cell count,,5430
O=c1c(-c2ccc(O)cc2)coc2cc(O)cc(O)c12,z-score,,0.997 (inactive)
same,z-score,[1],0.276 (inactive)
same,z-score,[2],-0.193 (inactive)
same,z-score,[3],0.316 (inactive)
same,z-score,[4],2.63 (active)
same,cell count,,5200
same,cell count,[1],6440
same,cell count,[2],6300
same,cell count,[3],6710
same,cell count,[4],5450
O=c1c(-c2ccc(O)c(O)c2)coc2cc(O)ccc12,z-score,[1],-0.245 (inactive)
same,z-score,[2],-0.0571 (inactive)
same,z-score,[3],-0.19 (inactive)
same,z-score,[4],0.665 (inactive)
same,cell count,[1],6940
same,cell count,[2],6400
same,cell count,[3],6560
same,cell count,[4],5440
O=C(Oc1nsnc1N1CCCCC1)N1CCOCC1,z-score,[5],0.263 (inactive)
same,z-score,[6],0.6 (inactive)
same,z-score,[7],0.737 (inactive)
same,z-score,[4],1.45 (inactive)
same,cell count,[5],4950
same,cell count,[6],4960
same,cell count,[7],4530
same,cell count,[4],4260
CCCCCCCCCCCCCCC(F)C(=O)O (stereo unspecified),z-score,,-0.112 (inactive)
same,cell count,,5870
CC(C)CCOc1ccc(N)cc1,z-score,,-0.619 (inactive)
same,cell count,,5370
N=C(N)c1ccc2cc(OC(=O)c3ccc(N=C(N)N)cc3)ccc2c1,z-score,[1],0.0192 (inactive)
same,z-score,[2],0.31 (inactive)
same,z-score,[3],-0.356 (inactive)
same,z-score,[4],-0.0213 (inactive)
same,cell count,[1],6960
same,cell count,[2],6430
same,cell count,[3],7070
same,cell count,[4],6560
O=C(O)c1ccc(Nc2ncc3c(n2)-c2ccc(Cl)cc2C(c2c(F)cccc2F)=NC3)cc1,outcome,library stock 10 mM,inactive; censored for cell count
same,z-score,[5],-0.747 (inactive)
same,z-score,[6],-0.464 (inactive)
same,z-score,[7],-0.071 (inactive)
same,cell count,[5],4990
same,cell count,[6],4350
same,cell count,[7],3530
Cc1cnc(Nc2ccc(F)cc2Cl)nc1-c1c[nH]c(C(=O)NC(CO)c2cccc(Cl)c2)c1 (stereo unspecified),outcome,library stock 10 mM,inactive; censored for cell count
same,z-score,[1],-0.208 (inactive)
same,z-score,[2],-0.12 (inactive)
same,z-score,[3],2.01 (active)
same,cell count,[1],6210
same,cell count,[2],6120
same,cell count,[3],3060
COc1cc(Nc2ncc3c(n2)-c2ccc(Cl)cc2C(c2c(F)cccc2OC)=NC3)ccc1C(=O)O,outcome,library stock 1.67 mM,inactive; censored for cell count
same,outcome,library stock 10 mM,inactive; censored for cell count
same,z-score,[1],-0.133 (inactive)
same,z-score,[2],1.85 (inactive)
same,cell count,[1],5510
same,cell count,[2],2620
CC(Cc1cc2c(c(C(N)=O)c1)N(CCCO)CC2)NCCOc1ccccc1OCC(F)(F)F (stereo unspecified),z-score,[5],-1.47 (inactive)
same,z-score,[6],-1.87 (inactive)
same,z-score,[7],-2.9 (inactive)
same,z-score,[4],-3.02 (inactive)
same,cell count,[5],5980
same,cell count,[6],5330
same,cell count,[7],5440
same,cell count,[4],5520
COc1ccc(Br)c(-c2nc3ccccc3c(=O)o2)c1,outcome,library stock 10 mM,inactive; censored for cell count
same,z-score,[5],-0.298 (inactive)
same,z-score,[6],-0.159 (inactive)
same,z-score,[7],-0.345 (inactive)
same,cell count,[5],5250
same,cell count,[6],5070
same,cell count,[7],5030
O=c1[nH]oc2cc(Cl)ccc12,z-score,[1],-0.28 (inactive)
same,z-score,[2],0.381 (inactive)
same,z-score,[3],-0.301 (inactive)
same,z-score,[4],0.402 (inactive)
same,cell count,[1],6680
same,cell count,[2],6710
same,cell count,[3],6630
same,cell count,[4],6300
O=P(O)(O)OC1C(O)C(OP(=O)(O)O)C(O)C(OP(=O)(O)O)C1O (stereo unspecified),z-score,,-0.332 (inactive)
same,cell count,,5290
CC(C)CC(NC(=O)NC(CCC(=O)O)C(=O)O)C(=O)O (stereo unspecified),z-score,[1],-0.295 (inactive)
same,z-score,[2],0.0106 (inactive)
same,z-score,[3],0.469 (inactive)
same,z-score,[4],0.233 (inactive)
same,cell count,[1],6480
same,cell count,[2],6530
same,cell count,[3],6460
same,cell count,[4],6410
